According to the antibiotic and cytotoxicity screens of Wong et al. (2023):
About 3,300 (8.5%) of roughly 39,000 compounds were called active. The entries come from a sample that favours actives as a whole.

These molecules were tested on HepG2 (assay: cytotoxicity call (relative viability < 0.9)). Details: 10 µM.
With CO[C@@H]1CN(C)C(=O)c2cc(NS(=O)(=O)CC(F)(F)F)ccc2OC[C@@H](C)N(Cc2ccccn2)C[C@@H]1C the cytotoxicity call was “inactive”.
For COc1ccc(NC(=O)Nc2ccc3c(c2)CC(=O)N([C@H](C)CO)C[C@H](C)[C@@H](CN(C)Cc2ccc(C(=O)Nc4ccccc4N)cc2)O3)cc1, the cytotoxicity call was “inactive”.
For O=C(Cc1ccccc1)NCCN1CCOCC1, the cytotoxicity call was “inactive”.
In the case of C[C@@H]1CN([C@H](C)CO)C(=O)c2cccc(NS(=O)(=O)c3cn(C)cn3)c2O[C@H]1CN(C)Cc1ccc2c(c1)OCO2, the cytotoxicity call is reported as “inactive”.
For C=CCOC(=O)[C@@H]1[C@H]2C(=O)O[C@H](c3ccccc3)[C@H](c3ccccc3)N2[C@H](c2ccc(OCCOC(=O)NCCCCCC(=O)NO)cc2)[C@]12C(=O)Nc1ccccc12, the cytotoxicity call was “inactive”.
With C[C@@H]1OC2=C(Cl)C(=O)N3CCC[C@H]3C[C@@]21O the cytotoxicity call was “inactive”.
With C[C@H]1CCCCO[C@H](CN(C)Cc2ccc(Cl)c(Cl)c2)[C@@H](C)CN([C@@H](C)CO)C(=O)c2cc(NC(=O)CCC(F)(F)F)ccc2O1 the cytotoxicity call was “inactive”.
In the case of C[C@@H]1CCCCO[C@H](CN(C)C(=O)Nc2ccc(C(F)(F)F)cc2)[C@@H](C)CN([C@H](C)CO)C(=O)c2cc(NS(=O)(=O)c3ccccc3)ccc2O1, the cytotoxicity call is reported as “inactive”.
CCC(=O)NCCC1CCc2ccc3c(c21)CCO3 (stereo not given) was tested, and the cytotoxicity call was “active”.
In the case of C[C@@H]1CCCCO[C@H](CN(C)C(=O)NC2CCCCC2)[C@@H](C)CN([C@@H](C)CO)C(=O)c2cc(NC(=O)Nc3ccc(C(F)(F)F)cc3)ccc2O1, the cytotoxicity call is reported as “inactive”.
With C[C@H](CO)N1C[C@H](C)[C@@H](CN(C)Cc2ccccc2)OCCCC[C@H](C)Oc2ccc(NC(=O)Nc3cccc4ccccc34)cc2C1=O the cytotoxicity call was “inactive”.
With CC(C)CN[C@H]1CCS(=O)(=O)C1 the cytotoxicity call was “inactive”.
With COc1ccc(-c2cc(=O)c3c(OC)cc(OC)cc3o2)cc1 the cytotoxicity call was “inactive”.
C=C1CC[C@@H]2C(C)(C)CCC[C@@]2(C)[C@@H]1CC/C(C)=C/C(=O)OC was tested, and the cytotoxicity call was “inactive”.
In the case of COC1=CC(C)C2CC3OC(=O)CC4C(C)=C(OC)C(=O)C(C2(C)C1=O)C34C (stereo not given), the cytotoxicity call is reported as “inactive”.
C[C@@H]1CC[C@@]2(OC1)O[C@H]1C[C@H]3[C@H]4C[C@@H](O)[C@H]5C[C@@H](O[C@@H]6O[C@H](CO)[C@H](O[C@@H]7O[C@H](CO)[C@@H](O)[C@H](O[C@@H]8OC[C@@H](O)[C@H](O)[C@H]8O)[C@H]7O[C@@H]7O[C@H](CO)[C@@H](O)[C@H](O)[C@H]7O)[C@H](O)[C@H]6O)CC[C@]5(C)[C@@H]4CC[C@]3(C)[C@H]1[C@@H]2C was tested, and the cytotoxicity call was “active”.
For COc1ccc(CN(C)C[C@H]2OCCCC[C@@H](C)Oc3ccc(NC(=O)Nc4ccc(OC)cc4)cc3C(=O)N([C@H](C)CO)C[C@@H]2C)cc1, the cytotoxicity call was “inactive”.
In the case of C[C@@H]1CN([C@H](C)CO)C(=O)Cc2cc(NC(=O)Nc3ccc(F)cc3)ccc2O[C@@H]1CN(C)C(=O)Nc1ccc(C(F)(F)F)cc1, the cytotoxicity call is reported as “inactive”.
In the case of COc1cccc(S(=O)(=O)Nc2ccc3c(c2)OC[C@H](C)N(C(=O)Cc2cccnc2)C[C@H](C)[C@@H](OC)CN(C)C3=O)c1, the cytotoxicity call is reported as “inactive”.
CN1CCN(C(=O)[C@@H]2[C@@H](C(=O)O)[C@H]3CC[C@H]2O3)CC1 was tested, and the cytotoxicity call was “inactive”.
Cc1ccc(S(=O)(=O)Nc2cccc3c2O[C@@H](CN(C)C(=O)Nc2cccc4ccccc24)[C@H](C)CN([C@@H](C)CO)C3=O)cc1 was tested, and the cytotoxicity call was “inactive”.
CC(C)[C@@H](CC[C@@H](C)[C@H]1CC[C@H]2[C@@H]3[C@H](O)C[C@H]4C[C@@H](NCCCNCCCCNCCCN)CC[C@]4(C)[C@H]3CC[C@]12C)OS(=O)(=O)O was tested, and the cytotoxicity call was “active”.
With CC(C)NC(=O)Nc1ccc2c(c1)C(=O)N([C@H](C)CO)C[C@@H](C)[C@@H](CN(C)CC1CCCCC1)OCCCC[C@@H](C)O2 the cytotoxicity call was “inactive”.
In the case of COc1ccc(CN(C)C[C@@H]2Oc3ccc(NC(=O)CCCN(C)C)cc3C(=O)N([C@H](C)CO)C[C@H]2C)cc1, the cytotoxicity call is reported as “inactive”.
With O=C(C[C@H]1C[C@@H]2c3cc(NC(=O)Nc4ccc(C(F)(F)F)cc4)ccc3O[C@@H]2[C@H](CO)O1)NCc1cc(F)ccc1F the cytotoxicity call was “inactive”.
With CC(C)N1CC=C[C@@]23O[C@@H]4C=CCOC(=O)[C@@H]4[C@H]2C(=O)N([C@@H](C)CO)[C@@H]3C1=O the cytotoxicity call was “inactive”.
For CC1CCC2C(C)C(OC(=O)CCC(=O)O)OC3OC4(C)CCC1C32OO4 (stereo not given), the cytotoxicity call was “active”.
For CC(=O)N(O)CCCCCNC(=O)CCC(=O)N(O)CCCCCNC(=O)CCC(=O)N(O)CCCCCN, the cytotoxicity call was “active”.
In the case of COc1ccc(C(=O)Nc2ccc3c(c2)C(=O)N(C)[C@H]2CC[C@H](CC(=O)NCC4CC4)O[C@H]2CO3)cc1, the cytotoxicity call is reported as “inactive”.
In the case of C[C@@H]1CN([C@@H](C)CO)S(=O)(=O)c2ccc(-c3ccncc3)cc2O[C@H]1CN(C)Cc1ccc(Oc2ccccc2)cc1, the cytotoxicity call is reported as “active”.
In the case of CC(C)CNC(=O)C(=O)NCc1ccccn1, the cytotoxicity call is reported as “inactive”.
With C[C@@H]1CN([C@@H](C)CO)C(=O)c2cccc(NC(=O)Nc3ccc(C(F)(F)F)cc3)c2O[C@H]1CN(C)Cc1ccc(Cl)c(Cl)c1 the cytotoxicity call was “active”.
With CCC(=O)N[C@@H]1CC[C@@H](CC(=O)OC)O[C@@H]1CO the cytotoxicity call was “inactive”.
With C[C@H](CO)N1C[C@H](C)[C@@H](CN(C)C(=O)CN2CCOCC2)Oc2ncc(-c3cncnc3)cc2C1=O the cytotoxicity call was “inactive”.
CC(C)NC(=O)N[C@@H]1C=C[C@@H](CC(=O)NCCN2CCCC2)O[C@H]1CO was tested, and the cytotoxicity call was “inactive”.
With COCC(=O)Nc1ccc2c(c1)C(=O)N(C)[C@@H]1CC[C@H](CC(=O)NCc3ccccc3Cl)O[C@@H]1CO2 the cytotoxicity call was “inactive”.
